Experimental findings from PubChem BioAssay (EPA / NIEHS) are described below.

Assay [1] addresses Estrogen receptor (Homo sapiens) (UniProt P03372). Nature of the assay: CCTE_Deisenroth_AIME_384WELL_LUC_Active: CCTE's 384-well Estrogen Receptor Transactivation Assay with AIME metabolic competence (ERTA luciferase; metabolism positive), Deisenroth Lab (AID 2284030; active = hit-call score of the fitted dose curve at least 0.9, where 1 is the maximum). Put shortly:
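Estrogenic luciferase signal in VM7Luc4E2 cells is measured at 24 hour, after chemicals have been preconditioned 2 hours with PB/BNF-induced rat hepatic S9 in alginate. Gain of signal is fitted relative to 17beta-estradiol, across 0.002 - 200 uM.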

The target is the same in assay [2]. Nature of the assay: CCTE_Deisenroth_AIME_384WELL_LUC_Inactive: CCTE's 384-well Estrogen Receptor Transactivation Assay without AIME metabolic competence (ERTA luciferase; metabolism negative), Deisenroth Lab (AID 2284038; active = hit-call score of the fitted dose curve at least 0.9, where 1 is the maximum;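 note: VM7Luc4E2 breast cells given medium preincubated 2 h with S9-free microspheres; hits raise estrogen receptor luciferase signal so potencies reflect agonists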). Put shortly: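 Metabolism-negative mode: AIME lids stamped in alginate-water, no hepatic S9. 2 h chemical incubation → medium onto VM7Luc4E2 ERTA, 24 h. Readout luciferase luminescence; gain-of-signal fit vs 17beta-estradiol. Conc. 0.002 - 200 uM.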

Assay [3] has the same target. Kind of assay: CCTE_Deisenroth_AIME_384WELL_LUC_Shift: CCTE's 384-well Estrogen Receptor Transactivation Assay with AIME metabolic competence data shift (ERTA luciferase; difference in metabolism positive and negative), Deisenroth Lab (AID 2284041).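 Note: shift is response with S9 minus without S9 so positive means metabolism raised ER signal.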 Put shortly: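 Here, parent compounds undergo 2 h phase I metabolism by PB/BNF-induced rat S9 before 24 h transactivation in VM7Luc4E2 cells; the curve models S9-positive minus S9-negative response over a 10-point series.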

Assay [4] is described as follows: CCTE_Shafer_MEA_acute_burst_duration_mean: CCTE's Neural Acute Assay for Mean Burst Duration, Shafer Lab (AID 2284014).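 Note: hits are decreases in mean burst duration relative to DMSO controls.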 The method, boiled down: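 Acute exposure of mature rat cortical networks (DIV 13 or 15) grown on microelectrode arrays to 0.03-40 uM compound. Mean burst duration compared with the 40-min pre-dose baseline over a 40-min post-dose recording at 37 C.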

A short description of assay [5]: CCTE_Shafer_MEA_acute_per_burst_spike_number_mean: CCTE's Neural Acute Assay for Average Number of Spikes Per Burst, Shafer Lab (AID 2284015).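 Note: hits are decreases in mean spikes per burst versus baseline.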 The method, boiled down:
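Percent change in mean spikes per single-electrode burst is compared between a 40 min baseline and a 40 min recording with compound (0.03-40 uM). Cultures were rat cortical neurons on MEA plates at DIV 13 or 15, recorded at 37 C, with DMSO as the negative control.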

Assay [6] is described as follows: CCTE_Shafer_MEA_acute_interburst_interval_mean: CCTE's Neural Acute Assay for Mean Interburst Interval, Shafer Lab (AID 2284016).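 Note: percent change of mean interburst interval versus each well's own pre-dose baseline; curves fitted for decrease in interburst interval relative to DMSO.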 Put shortly:
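Percent change in mean single-electrode interburst interval was calculated per well from 40 min recordings before and after compound (0.03-40 uM). Recordings were made at 37 C on rat cortical cultures at DIV 13 or 15, with spikes detected at 8x rms threshold.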

A short description of assay [7]: CCTE_Shafer_MEA_acute_burst_percentage_mean: CCTE's Neural Acute Assay for Percentage of Spikes in a Burst, Shafer Lab (AID 2284017).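 For AC50: curve fitted for loss of signal so potency reflects decreased burst percentage.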 Put shortly:
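Well-level mean burst percentage from a 40-min recording after compound (0.03-40 uM) expressed as percent change from a 40-min baseline at 37C. Cultures: primary rat cortical neurons on MEA, dosed on DIV 13 or 15; fitted downward relative to DMSO.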

The nature of assay [8]: CCTE_Shafer_MEA_acute_burst_percentage_std: CCTE's Neural Acute Assay for Standard Deviation of Burst Percentage, Shafer Lab (AID 2284018).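 Note: fitted in the negative direction so actives lower burst percentage SD.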 Put shortly:
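Primary rat cortical neurons on 16-electrode MEA wells were recorded 40 min at baseline (DIV 13 or 15), then 40 min after compound (0.03-40 uM), at 37 C. Well value is SD across electrodes of spikes-in-bursts/total spikes; endpoint is percent change, DMSO-referenced.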

Assay [9] is described as follows: CCTE_Shafer_MEA_acute_per_network_burst_spike_number_mean: CCTE's Neural Acute Assay for Average Number of Spikes in a Network Burst, Shafer Lab (AID 2284019).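 For AC50: curve fitted for loss of signal so actives reduce spikes per network burst.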 Put shortly:
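Acute exposure of rat primary cortical networks (DIV 13/15) on MEAs; adaptive spike detection at 8x rms noise, 37 C. Percent change in spikes per network burst after 40 min with compound (0.03-40 uM), negative direction vs DMSO.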

A short description of assay [10]: CCTE_Shafer_MEA_acute_per_network_burst_spike_number_std: CCTE's Neural Acute Assay for Standard Deviation of Number of Spikes in a Network Burst, Shafer Lab (AID 2284020).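 Note: fitted for decrease in spike-number SD versus DMSO so actives lower it.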 Put shortly:
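Acute MEA exposure, rat cortical neurons, 0.03-40 uM. Per-well % change versus own baseline; DMSO as negative control.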

Assay [11] is described as follows: CCTE_Shafer_MEA_acute_per_network_burst_electrodes_number_mean: CCTE's Neural Acute Assay for Mean Number of Electrodes in a Network Burst, Shafer Lab (AID 2284021).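 Note: curves fitted for decreases only so hits reduce electrodes per burst.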 Put shortly:
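Percent change from baseline in average electrode count per network burst, rat cortical cultures on 48-well MEAs; 40-min recordings each side of exposure, DIV 13 or 15; threshold 8x rms noise; DMSO as negative control.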

Assay [12] is described as follows: CCTE_Shafer_MEA_acute_network_burst_percentage: CCTE's Neural Acute Assay for Percentage of Network Bursts, Shafer Lab (AID 2284022).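 Note: curves fitted for loss so actives lower network burst percentage.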 The method, boiled down:
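On DIV 13 or 15, at least three wells of rat cortical neurons per compound are dosed at 0.03-40 uM. Spontaneous firing is detected at 8x rms noise for 40 min before and after dosing at 37 C. The percent change in network-burst spike share is reported.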

Assay [13] in a line: CCTE_Shafer_MEA_acute_cross_correlation_HWHM: CCTE's Neural Acute Assay for Cross Correlation at Half Width at Half Maximum, Shafer Lab (AID 2284026).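 Note: spontaneous network firing of rat primary cortical neurons on multiwell microelectrode arrays; percent change per well from pre-dose baseline in spike cross-correlogram half width; hits are a decrease in cross-correlogram half width relative to DMSO.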 The method, boiled down: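 Percent change in cross-correlogram half width at half maximum, narrower meaning more synchrony, was derived per well from paired 40-min recordings before and during exposure to 0.03-40 uM compound in rat cortical cultures at 37 C.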

Assay [14] in a line: CCTE_Shafer_MEA_acute_synchrony_index: CCTE's Neural Acute Assay for Synchrony, Shafer Lab (AID 2284027).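 Note: network synchrony index of spontaneous spiking in primary rat cortical neurons on MEAs; fitted for loss of signal so actives lower synchrony relative to DMSO.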 The method, boiled down: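 Acute exposure of rat primary cortical neurons (DIV 13 or 15) at 0.03-40 uM. Synchrony index, 40 min before vs after, as % change relative to DMSO control.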
Assay [15] can be described thus: CCTE_Shafer_MEA_dev_firing_rate_mean: CCTE's Neural Network Formation Assay for Mean Firing Rate, Shafer Lab (AID 2284031). The method, boiled down:
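Extracellular spike frequency, AUC over DIV 5–12 recordings, in rat cortical neuron MEA cultures dosed from plating; loss direction vs DMSO.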

Assay [16] in a line: CCTE_Shafer_MEA_dev_per_burst_spike_percent: CCTE's Neural Network Formation Assay for Percent of Spikes in a Burst, Shafer Lab (AID 2284032). The method, boiled down:
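Value is trapezoidal AUC over recordings on days 5, 7, 9 and 12 of the well-mean fraction of spikes falling in single-electrode bursts; rat cortical cultures exposed continuously from plating, treatment renewed DIV 5 and 9, fitted downward against DMSO.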

The nature of assay [17]: CCTE_Shafer_MEA_dev_active_electrodes_number: CCTE's Neural Network Formation Assay for Number of Active Electrodes, Shafer Lab (AID 2284040; active = hit-call score of the fitted dose curve at least 0.9, where 1 is the maximum;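 for AC50: potency for loss of active electrodes versus DMSO so lower counts are hits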). Put shortly:
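Developing rat cortical networks on MEAs, exposed DIV 0–12. Value is the AUC of active-electrode counts (≥5 spikes/min) from days 5, 7, 9, 12, relative to DMSO.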

Assay [18] in a line: CCTE_Shafer_MEA_dev_burst_rate: CCTE's Neural Network Formation Assay for Burst Rate, Shafer Lab (AID 2284042). Put shortly:
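Exposure ran continuously over 12 days of network development in rat cortical cultures, with compound refreshed during full media changes on DIV 5 and 9. Single-electrode bursts per recording time, well-mean over active electrodes, trapezoidal AUC across days 5–12, fitted downward relative to DMSO.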

Assay [19] is described as follows: CCTE_Shafer_MEA_dev_bursting_electrodes_number: CCTE's Neural Network Formation Assay for Number of Bursting Electrodes, Shafer Lab (AID 2284043; active = hit-call score of the fitted dose curve at least 0.9, where 1 is the maximum;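 for AC50: potency is for loss of bursting electrodes relative to DMSO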). The method, boiled down: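 Counted: electrodes with burst rate ≥1 per 2 min in each well. Cells: primary rat cortex, 1.5 x 10^5/well, on 16-electrode MEA wells. Exposure: DIV 0–12, compound renewed DIV 5 and 9. Recording days 5, 7, 9, 12; AUC vs DMSO baseline.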

Assay [20] is described as follows: CCTE_Shafer_MEA_dev_per_burst_interspike_interval: CCTE's Neural Network Formation Assay for Burst Interspike Interval, Shafer Lab (AID 2284044). The method, boiled down:
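Spontaneous activity of maturing rat cortical networks is recorded on DIV 5, 7, 9 and 12 under chronic compound exposure beginning at plating. Endpoint: burst interspike interval well-mean, collapsed into trapezoidal AUC and fitted in the negative direction relative to DMSO.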

Records with an inconclusive call do not appear. Active and inactive are the calls of the source. Rule for the calls, unless noted: active = hit-call score of the fitted dose curve at least 0.9, where 1 is the maximum; inactive = score below 0.9.

Sequence of Estrogen receptor (Homo sapiens) (P03372 whole entry, looked up): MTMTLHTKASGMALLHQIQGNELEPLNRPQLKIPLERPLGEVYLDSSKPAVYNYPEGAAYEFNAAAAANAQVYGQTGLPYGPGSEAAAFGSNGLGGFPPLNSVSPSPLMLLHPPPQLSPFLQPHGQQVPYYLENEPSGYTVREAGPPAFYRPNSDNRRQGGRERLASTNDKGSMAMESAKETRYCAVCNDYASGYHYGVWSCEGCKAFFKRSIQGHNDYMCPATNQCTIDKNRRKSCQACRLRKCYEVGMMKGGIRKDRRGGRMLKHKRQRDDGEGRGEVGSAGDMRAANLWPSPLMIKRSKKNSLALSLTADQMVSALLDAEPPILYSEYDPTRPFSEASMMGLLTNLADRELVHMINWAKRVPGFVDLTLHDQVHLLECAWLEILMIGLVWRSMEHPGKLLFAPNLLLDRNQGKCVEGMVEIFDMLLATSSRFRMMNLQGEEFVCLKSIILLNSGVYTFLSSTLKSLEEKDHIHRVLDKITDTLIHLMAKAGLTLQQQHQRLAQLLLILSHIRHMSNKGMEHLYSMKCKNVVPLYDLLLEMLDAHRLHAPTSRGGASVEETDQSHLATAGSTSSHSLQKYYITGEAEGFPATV

For `CC(=O)OCCOC(C)=O`, the molecule was called inactive in assay [1], in assay [2] and in [3].
With `CCCCCCCCC=O`, the result in assay [4], in assay [5], in assay [6], in assay [7], in [8] and in [9] was inactive. The call in assay [10], in assay [11], in assay [12], in [13] and in [14] was inactive.
In the case of `CCC(=O)OCc1ccccc1`, the outcome in assay [4], in assay [5], in [6], in assay [7], in assay [8] and in [9] was inactive. The molecule was called inactive in [10], in assay [11], in assay [12], in assay [13] and in [14].
As to `CN(C)CCCN`, the result in assay [1], in assay [2] and in assay [3] was inactive.
Turning to `c1ccc2c(c1)c1cccc3ccc4cccc2c4c31`, the result in assay [15], in [16], in [18] and in assay [20] was inactive. In addition, the results for the AC50 in assay [17] and in [19] were 3.19 µM (active) and 3.33 µM (active), respectively.
On to `CC(=O)[C@H]1CC[C@H]2[C@@H]3CC=C4C[C@@H](O)CC[C@]4(C)[C@H]3CC[C@]12C`, for which the molecule was called inactive in assay [4], in assay [5], in assay [6], in [8], in assay [10] and in assay [11]. Moreover, in [13], the molecule was classed as inactive. Further, the AC50 was 2.98 µM (active) in assay [7], 15 µM (active) in assay [9], 0.0267 µM (active) in assay [12] and 0.00409 µM (active) in assay [14].
For `CCCCCCCCCCCCCC(=O)O`, the call in [1], in assay [2] and in assay [3] was inactive.
As for `C[C@H]1C[C@@H]2[C@H]([C@@H](O)C[C@@]3(C)[C@H]2CC[C@]3(O)C(=O)CO)[C@@]2(C)C=CC(=O)C=C12`, the molecule was called inactive in assay [4], in assay [5], in assay [6], in [7], in [8] and in assay [9]. The molecule was classed as inactive in assay [10], in assay [11], in [12], in [13] and in [14].
For the molecule `COc1cc(C=O)ccc1OC(=O)C(C)C`, the outcome in assay [4], in [5], in assay [6], in [7], in assay [8] and in assay [11] was inactive. Further, the outcome in assay [12], in [13] and in [14] was inactive. Also, the half-maximal activity concentration (AC50) in assay [9] is 3.8 µM (active); in assay [10], 3.76 µM (active).
Regarding `CC[Si](OC(C)=O)(OC(C)=O)OC(C)=O`, the call in assay [4], in [5], in assay [6], in [7], in assay [8] and in assay [9] was inactive. Further, the outcome in assay [10], in [11], in assay [12], in [13] and in assay [14] was inactive.
Turning to `Cc1cc(C2(c3cc(C)c(O)cc3C)OS(=O)(=O)c3ccccc32)c(C)cc1O`, the molecule was classed as inactive in [4], in assay [5], in [6], in assay [7], in [8] and in [10]. The outcome in [11], in assay [12], in assay [13] and in assay [14] was inactive. In addition, in [9], the AC50 is 25.9 µM (active).
In the case of `CN(C)C(=N)N=C(N)N`, the molecule was classed as inactive in assay [4], in [5], in [6], in assay [7], in assay [8] and in [9]. Also, the result in assay [10], in [11], in assay [12], in assay [13], in assay [14] and in assay [15] was inactive. Moreover, the result in [16], in assay [17], in assay [18], in assay [19] and in [20] was inactive.

By AC50 is commonly meant the midpoint of the concentration-response curve, whichever way the signal moves.
